Shown are actives, neighbours in structure and some others; about 3.1% of the full set was active somewhere.
p53null 39C tox: kills p53 null cells at the nonpermissive temperature | H1299 p53-null (neo) cells, 39C, ATPlite viability, 24 h | Potency, µM (doses to about 46.1 µM), hits mostly cytotoxic | hit rate 0.97% among 55,000; further: nearly all actives have a fitted effect of over 50% in size
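Cells seeded at 600/well, 37C overnight. Compound added (up to 46 uM), plates shifted to 39C for 24 hr. ATPlite added, luminescence read after 20 min at room temperature.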
PMP22 txn: modulators of PMP22 gene transcription in S16 Schwann cells | hit rate 2% among 43,000 | S16 Pmp22-F2sN Schwann cells, FLuc/NLuc coincidence luminescence, 24 h | Potency, µM (series often up to 57.5 µM), usual class: inhibitors | AID 1508649; active means clear falling dose curves in both reporters; inconclusive means both reporters move, but less clearly or upward; inactive means either reporter flat; the % is the NLuc reporter signal
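Luminescent read-out of sequential FLuc and NLuc signals from a reporter embedded in the Pmp22 3' UTR of S16 Schwann cells, taken after 24 h compound exposure at 37C; compounds reducing both signals score as inhibitors of expression.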
OvCa metastasis: blocks SKOV3ip1 adhesion and invasion in omental model. Potency, µM (top dose mostly 45.8 µM), actives largely listed as inhibitors. hit rate 0.1% among 46,000. AID 1963576. SKOV3ip1-GFP adhesion/invasion on 3D omental model, fluorescence; further: nearly all actives have a fitted effect of over 65% in size
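A 3D layer of primary human omental fibroblasts, mesothelial cells, fibronectin and collagen I, grown 48 hr, received SKOV3ip1-GFP cells in serum-free medium plus compounds at 0.36-46 umol/L. After 2 hr RT and 16 hr 37 C, fixed adherent GFP cells were counted; normalized to DMSO and tomatine.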
p53null 32C kill: kills p53 null cells at the permissive temperature | H1299-neo p53 null cells, ATP luminescence, 24 h, 32C | Potency, µM (titrated, usually from 46.1 µM), actives largely listed as cytotoxic | hit rate 0.62% among 55,000 | AID 903; further: nearly all actives have a fitted effect of over 55% in size
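H1299-neo (p53-null) cells, 600/well, were pre-incubated overnight at 37C, then exposed to compounds at up to 46 uM for 24 hr at 32C. Viability was measured as ATP content by luminescence, and AC50 values came from Hill fits.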
S16 viability: cytotoxicity in S16 Pmp22-F2sN Schwann cells; S16 Pmp22-F2sN Schwann cells viability, CellTiter-Glo, 24 h; Potency, µM (top dose mostly 57.5 µM), actives largely listed as cytotoxic; hit rate 0.48% among 43,000; AID 1508642; further: nearly all actives have a fitted effect of over 65% in size
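Used to flag compounds lowering reporter output through toxicity, this quantitative HTS measures ATP-based CellTiter-Glo luminescence in S16 Pmp22-F2sN Schwann cells after 24 h compound exposure at 37C.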
pS6 MEF inh: inhibitors of mTORC1 signaling in Tsc2-/- p53-/- MEF cells; Tsc2-/- p53-/- MEF, phospho-rpS6 immunofluorescence/PI, 24 h; Potency, µM (series often up to 38.3 µM), usual class: inhibitors; hit rate 0.78% among 44,000; AID 493208; further: nearly all actives have a fitted effect of over 50% in size
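Readout is phospho-S6 Alexa 488 signal normalized to PI per well, reported as % active cells with thresholds set from rapamycin (7.5 nM) and DMSO controls. Cells: Tsc2-/-, p53-/- MEFs, 24 hrs compound at 37 C; PI cell number serves as viability.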
Hits are given with their value; [ ] = remark or other dose. Unless noted, the call rests on the fitted dose curve; in most records, active means well fitted curve in the direction sought with a large enough effect; inconclusive means small, poorly fitted or top-dose-only effect, or another doubt; inactive means no such curve, though single readings can be large; an effect the other way counts as inactive or inconclusive.

For CC(=O)O[C@H]1C[C@@H]2CC[C@H]3[C@H]4C[C@H]([N+]5(C)CCCCC5)[C@@H](OC(C)=O)[C@@]4(C)CC[C@@H]3[C@@]2(C)C[C@H]1N1CCCCC1 the results were OvCa metastasis inactive.
`Cc1ccc(S(=O)(=O)c2nnn(CC(=O)Nc3ccccc3C)c2N)cc1` gave p53null 39C tox inactive, PMP22 txn inactive, OvCa metastasis inactive, p53null 32C kill inactive, S16 viability inactive and pS6 MEF inh inactive.
CCCN1CCN(c2ncnc3sc(C(=O)Nc4ccc(OC(F)(F)F)cc4)c(C)c23)CC1 was read as p53null 39C tox inactive, PMP22 txn inconclusive, OvCa metastasis inactive, p53null 32C kill inactive, S16 viability inconclusive and pS6 MEF inh 16µM.
Clc1cccc(-c2nnnn2Cc2cccnc2)c1Cl was read as OvCa metastasis inactive.
Screening O=C(Nc1ccccc1C(F)(F)F)c1cc2ccccn2n1 returned p53null 39C tox 10µM, OvCa metastasis inactive, p53null 32C kill 7.94µM and pS6 MEF inh inactive.
CNC(=O)c1cc(Oc2ccc(NC(=O)Nc3ccc(Cl)c(C(F)(F)F)c3)c(F)c2)ccn1 was read as OvCa metastasis inactive.
Cc1c(C(=O)OCCOc2ccccc2)[nH]c2c1C(=O)CC(c1ccccc1Cl)C2 (stereo unspecified) was read as p53null 39C tox inconclusive, PMP22 txn 5.3µM, OvCa metastasis inactive, p53null 32C kill inactive, S16 viability inconclusive and pS6 MEF inh 1.3µM.
`COc1ccc(N2CCN(C(=O)c3ccc4c(=O)n(CCc5ccc(OC)c(OC)c5)c(=O)[nH]c4c3)CC2)cc1` gave p53null 39C tox inactive, PMP22 txn 13µM, OvCa metastasis inactive, p53null 32C kill inactive, S16 viability inconclusive and pS6 MEF inh inactive.
O=C(CC1(O)C(=O)N(Cc2ccccc2)c2ccc(Br)cc21)c1ccccc1 (stereo unspecified) was read as p53null 39C tox 13µM, PMP22 txn inconclusive, OvCa metastasis inactive, p53null 32C kill inconclusive, S16 viability inactive and pS6 MEF inh inconclusive.
Screening CC(C)OC(=O)C1=CN(C(=O)c2ccc(F)c(F)c2)CC(C)(C)c2c1[nH]c1ccccc21 returned OvCa metastasis inactive.
CCOc1ccc(CNC(=O)CSc2nnc(C)c3c(C)n(-c4ccccc4)nc23)cc1 was read as p53null 39C tox 25µM, PMP22 txn inactive, OvCa metastasis inactive, p53null 32C kill inactive, S16 viability inactive and pS6 MEF inh inactive.
CCN1C(=O)C(O)(c2c[nH]c3ccccc23)c2cc(Br)ccc21 (stereo unspecified) was read as p53null 39C tox inactive, PMP22 txn inconclusive, OvCa metastasis inactive, p53null 32C kill inactive, S16 viability inactive and pS6 MEF inh inactive.
CCN1CCN(C(=O)Cn2ncc3c4ccccc4n(Cc4c(C)cc(C)cc4C)c3c2=O)CC1 was read as p53null 39C tox inconclusive, PMP22 txn inconclusive, OvCa metastasis inconclusive, p53null 32C kill inactive, S16 viability inconclusive and pS6 MEF inh 16.5µM.
CC(C)(C)c1ccc(S(=O)(=O)N2CCC(c3ccncc3)CC2)cc1 was read as p53null 39C tox inconclusive, PMP22 txn inconclusive, OvCa metastasis inactive, p53null 32C kill inconclusive, S16 viability inconclusive and pS6 MEF inh 18.5µM.
For O=C(Cn1cc(S(=O)(=O)Cc2cccc(Cl)c2)c2ccccc21)Nc1ccccc1C(F)(F)F the results were p53null 39C tox inactive, PMP22 txn inconclusive, OvCa metastasis inactive, p53null 32C kill inactive, S16 viability inconclusive and pS6 MEF inh 18µM.
CC(C)CCNC(=O)c1ccc2c(c1)nc1n2CCCCC1 was read as p53null 39C tox 6.3µM, PMP22 txn inactive, OvCa metastasis inactive, p53null 32C kill 7.9µM, S16 viability inactive and pS6 MEF inh inactive.
`O=C(O)C1(Cc2cccc(Nc3nccs3)n2)CCC(Oc2cccc(Cl)c2F)CC1` (stereo unspecified) gave OvCa metastasis inactive.
For Nc1cccc(-c2nc3ccccc3[nH]2)c1 the results were p53null 39C tox inactive and p53null 32C kill inactive.
`O=S(=O)(NCC(c1cccs1)S(=O)(=O)c1ccccc1)c1ccc(F)c(C(F)(F)F)c1` (stereo unspecified) gave p53null 39C tox inactive, PMP22 txn inconclusive, OvCa metastasis inactive, p53null 32C kill inactive, S16 viability 20µM and pS6 MEF inh inactive.
Screening O=C(O)C(O)Cc1ccc(O)c(O)c1 (stereo unspecified) returned OvCa metastasis inactive.
O=C(CCS(=O)(=O)c1nc(-c2cccs2)cc(C(F)(F)F)n1)Nc1cc(Br)ccc1O was read as p53null 39C tox inconclusive, PMP22 txn inconclusive, OvCa metastasis inconclusive, p53null 32C kill inactive, S16 viability 10µM and pS6 MEF inh inconclusive.
For COc1ccc(OC)c(NC(=O)c2nnn(CC(=O)Nc3ccc(C(C)C)cc3)c2N)c1 the results were p53null 39C tox inconclusive, PMP22 txn inactive, OvCa metastasis inactive, p53null 32C kill inactive, S16 viability inactive and pS6 MEF inh 16.5µM.
Screening COc1ccc(-c2nc3ccccc3o2)cc1NC(=O)C(C)Oc1ccc(Cl)cc1Cl (stereo unspecified) returned p53null 39C tox inactive, PMP22 txn 13.5µM, OvCa metastasis inactive, p53null 32C kill inactive[9.22 µM], S16 viability inactive and pS6 MEF inh inactive.
For N#CC(c1ccnc(NCCc2cccnc2)n1)c1nc2ccccc2s1 (stereo unspecified) the results were OvCa metastasis inactive.
For COc1cc2c(Nc3ccc(Cl)c(Cl)c3F)ncnc2cc1OCC1C[C@@H]2CN(C)C[C@H]2C1 the results were OvCa metastasis inactive.
For Cn1nnnc1SCCNCc1ccccc1OCc1ccc(Cl)cc1Cl the results were p53null 39C tox inconclusive, PMP22 txn inconclusive, OvCa metastasis inactive, p53null 32C kill inconclusive, S16 viability inconclusive and pS6 MEF inh inactive.
`CSc1ccc(/C=C/c2nc3ccccc3n2S(=O)(=O)c2cccc(Cl)c2)cc1` gave p53null 39C tox 4µM, PMP22 txn inconclusive, OvCa metastasis inconclusive, p53null 32C kill 3.2µM, S16 viability inconclusive and pS6 MEF inh inactive.
CC1CCN(C(=O)c2ccc(NC(=O)c3nsc4ccccc34)cc2)CC1 was read as p53null 39C tox inconclusive, PMP22 txn inactive, OvCa metastasis inactive, p53null 32C kill inconclusive, S16 viability inactive and pS6 MEF inh inactive.

Compound activity (PubChem)
